Source: PubChem BioAssay (Tox21)
Activity calls are given as the source filed them. Calls come from the whole dose curve.

biological target: Muscarinic acetylcholine receptor M1 (Homo sapiens) (UniProt P11229); test: Cholinergic receptor muscarinic 1 (CHRM1) small molecule agonists, cell-based qHTS assay (AID 1963589); settings: CHRM1-CHO cells, agonist mode, calcium flux fluorescence; series mostly up to 76.8 µM; activation: at the top concentration; note: nearly all actives have a fitted effect of over 35% in size
Source text: National Center for Advancing Translational Sciences [NCATS]
Division of Preclinical Innovation [DPI]
U.S. Environmental Protection Agency [EPA]
National Institutes of Environmental Health Sciences [NIEHS]
National Toxicology Program [NTP]
U.S. Food and Drug Administration [FDA]
The CHRM1 is a muscarinic receptor. This receptor plays a crucial role in learning and memory processes and has long been identified as a promising therapeutic target for the improvement of cognitive decline in Alzheimer's disease (AD). The CHRM1-CHO cell line stably expressing human muscarinic acetylcholine receptor M1 (CHRM1) can be used for screening agonists and antagonists of interactions between CHRM1 and its ligands. The CHRM1-CHO Calcium Flux Assay is a homogeneous fluorescence-based assay for detecting the intracellular calcium level using FDSS kinetic plate reader system.
CHRM1-CHO cells were dispensed at 1000 cells/3uL/well in 1536-well black-clear bottom plates using a Multidrop Dispenser. After the assay plates were incubated at a 37 C/5% CO2 incubator for 18 h, 3 uL of Dye Loading Buffer was transferred to the assay plate by a Flying Reagent Dispenser. The assay plates were incubated at 37 C for 1h. For agonist mode, 23 nL of compounds dissolved in DMSO, positive controls or DMSO only was transferred to the assay plate by a pin tool. […] Each test compound was measured at 15 concentrations in three independent runs.
% is set by controls: 0 for no effect and ±100 for the full control effect.

Sequence of Muscarinic acetylcholine receptor M1 (Homo sapiens) (P11229 whole entry, looked up): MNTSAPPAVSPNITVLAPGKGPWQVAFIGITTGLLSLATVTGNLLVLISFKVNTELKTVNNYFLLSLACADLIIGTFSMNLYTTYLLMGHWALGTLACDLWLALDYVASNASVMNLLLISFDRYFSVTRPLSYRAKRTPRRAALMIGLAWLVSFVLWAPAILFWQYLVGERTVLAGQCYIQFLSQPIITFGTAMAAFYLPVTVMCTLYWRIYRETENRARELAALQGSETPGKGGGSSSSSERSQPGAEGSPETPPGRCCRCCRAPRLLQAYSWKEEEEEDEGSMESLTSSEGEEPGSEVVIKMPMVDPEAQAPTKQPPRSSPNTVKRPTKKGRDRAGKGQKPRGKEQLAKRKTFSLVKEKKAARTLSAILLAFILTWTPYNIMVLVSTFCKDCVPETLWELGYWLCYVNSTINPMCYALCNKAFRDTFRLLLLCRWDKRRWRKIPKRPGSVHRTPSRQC

| Compound | activation | Potency |
| --- | --- | --- |
| Cc1cccc(C)c1NC(=O)CN1CCN(CCCC(c2ccc(F)cc2)c2ccc(F)cc2)CC1 | 0% [at 35.3 µM] (inactive) |  |
| FC1(F)C(F)(F)C(F)(F)C2(F)C(F)(F)C(F)(F)C(F)(F)C(F)(F)C2(F)C1(F)F (stereo not given) | 0.241% [at 35.3 µM] (inactive) |  |
| On1ccccc1=S | 10.2% (inactive) |  |
| Cc1ccc(C(N)=O)cc1N | -0.161% (inactive) |  |
| Cc1cccc(Nc2ccccc2)c1 | 8.11% (inactive) |  |
| CC(=O)OCC(=O)[C@@]1(O)[C@H](C)C[C@H]2[C@@H]3CCC4=CC(=O)C=C[C@]4(C)[C@@]3(F)[C@@H](O)C[C@@]21C | 0.368% [at 35.3 µM] (inactive) |  |
| CC(C)O.CC(C)O.CCOC(=O)/C=C(\C)O.CCOC(=O)/C=C(\C)O.[Ti] | 0.888% (inactive) |  |
| Cc1c(C(=O)O)c(O)cc2c1C(=O)c1c(O)c([C@@H]3O[C@H](CO)[C@@H](O)[C@H](O)[C@H]3O)c(O)c(O)c1C2=O |  | inactive |
| CC(Cc1cccc(C(F)(F)F)c1)NCCOC(=O)c1ccccc1 (stereo not given) | 20.3% [at 35.3 µM] (inactive) |  |
| CCCCCCCCCCCCCCCCCCCl | 0.0826% [at 6.97 µM] (inactive) |  |
| CCCCC[Si](OCC)(OCC)OCC | -0.0625% (inactive) |  |
| c1cc[c]([Bi]([c]2ccccc2)[c]2ccccc2)cc1 | 1.21% (inactive) |  |
| O=C(Cl)c1c(Cl)cccc1Cl | 0.271% (inactive) |  |
| CN(C)CCOC(=O)C(c1ccccc1)C1(O)CCCC1 (stereo not given) | -0.999% [at 35.3 µM] (inactive) |  |
| O=C(O)CCn1c2c(c3ccccc31)C[C@H](NS(=O)(=O)c1ccc(F)cc1)CC2 | 0.144% [at 35.3 µM] (inactive) |  |
| CCCCCCCCCCCCCCCC(=O)OC/C=C(C)/C=C/C=C(C)/C=C/C1=C(C)CCCC1(C)C | 0.0618% (inactive) |  |
| CCn1c(=O)c2c(nc(/C=C/c3ccc(OC)c(OC)c3)n2C)n(CC)c1=O | 0.0302% [at 35.3 µM] (inactive) |  |
| CC(=O)[O][Al] | -0.2% (inactive) |  |
| Clc1ccc(C(Cn2ccnc2)OCc2ccsc2Cl)c(Cl)c1 (stereo not given) | 2.15% [at 35.3 µM] (inactive) |  |
| Cc1ccccc1N=C(N)N=C(N)N | -1.13% (inactive) |  |

| Compound | activation | Potency |
| --- | --- | --- |
| CC1(C)O[C@@H]2C[C@H]3[C@@H]4CCC5=CC(=O)C=C[C@]5(C)[C@H]4[C@@H](O)C[C@]3(C)[C@]2(C(=O)CO)O1 | 5.72% [at 35.3 µM] (inactive) |  |
| COC(=O)C1=C(C)NC(C)=C(C(=O)OC(C)C)C1c1cccc2nonc12 (stereo not given) | -0.515% [at 35.3 µM] (inactive) |  |
| CNCc1ccc(NC(=O)c2c[nH]c3c2C(=O)CCC3)cc1 | -0.959% (inactive) |  |
| COc1cc(Cl)ccc1Oc1ccc(Cl)cc1Cl | 0.145% (inactive) |  |
| NCCCN(CCO)CCO | -0.492% (inactive) |  |
| CCC(C)OC(C)CC (stereo not given) | -0.124% (inactive) |  |
| CC(=O)N(CC(O)CO)c1c(I)c(C(=O)NCCO)c(I)c(C(=O)NCC(O)CO)c1I (stereo not given) | -0.494% [at 35.3 µM] (inactive) |  |
| CN1C(CSCC(F)(F)F)Nc2cc(Cl)c(S(N)(=O)=O)cc2S1(=O)=O (stereo not given) | -0.0147% [at 35.3 µM] (inactive) |  |
| CCCCCCCC/C=C\CCCCCCCCO | 1.15% (inactive) |  |
| O=C(O)O | -0.0976% [at 6.97 µM] (inactive) |  |
| COc1ccc(-c2ccc3cc(C(=O)O)ccc3c2)cc1C12CC3CC(CC(C3)C1)C2 | 1.63% [at 35.3 µM] (inactive) |  |
| COC(=O)c1ccc(C(=O)O)cc1 | -0.0426% (inactive) |  |
| CNCCCC1c2ccccc2C=Cc2ccccc21 | -0.182% [at 35.3 µM] (inactive) |  |
| CC1CC(=O)NN=C1c1ccc(NCC(C)(C)NCC(O)COc2cc(Cl)ccc2C#N)cc1 (stereo not given) | -0.0841% [at 35.3 µM] (inactive) |  |
| CCN(CCC#N)c1ccccc1 | -0.715% (inactive) |  |
| CC(=O)O[Si](C)(OC(C)=O)OC(C)=O | 1.37% (inactive) |  |
| OC(C#CCN1CCCC1)(c1ccccc1)c1ccccc1 | -0.45% [at 35.3 µM] (inactive) |  |
| ClC(Cl)(Cl)c1ccc(C(Cl)(Cl)Cl)cc1 | 2.23% (inactive) |  |
| COc1ccc(CCN(C)CCCN2CCc3cc(OC)c(OC)cc3CC2=O)cc1OC | 0.0202% [at 35.3 µM] (inactive) |  |
| CCOC(=O)c1ccccc1C(=C1C=C(Br)C(=O)C(Br)=C1)c1cc(Br)c(O)c(Br)c1 | 9.89% [at 35.3 µM] (inactive) |  |
